# KB-3-1 tox – qHTS assay for MDR1-selective chemotherapeutics: Primary screen using the parental adenocarcinoma cell KB-3-1. KB-3-1 viability, CellTiter-Glo ATP luminescence, 72 h. 400,000 tested, 1.4% active. Potency, µM (titrated, usually from 46.1 µM), actives largely listed as cytotoxic; note: nearly all actives have a fitted effect of over 60% in size
#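 Cytotoxicity measured as CellTiter-Glo luminescence after 72 h at 37 C. Compound titrations were pinned onto drug-naive KB-3-1 parental adenocarcinoma cells grown in DMEM with 10% FBS, and normalized data fitted to concentration-response curves.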
# HT1080 IDH1KD tx – qHTS for induction of synthetic lethality in tumor cells producing 2HG: qHTS for the HT-1080-IDH1KD cell line; HT-1080 IDH1 knockdown viability, ATP luminescence, 48 h; Potency, µM (highest dose often 46.1 µM), for the others: top-dose activity, negative = toxicity, actives largely listed as cytotoxic; 360,000 tested, 2% active; AID 686971, 2013;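 note: 0% = DMSO wells and -100% = cell-free medium wells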
#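 Knockdown cells (IDH1KD HT-1080) received compounds 2 h after plating at 750 cells/well and were kept 48 h at 37 °C in 5% FBS RPMI. A CellTiter-Glo luminescence read gave % activity for curve fitting.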
# DT40 TDP1 CPT – qHTS for Inhibitors of human tyrosyl-DNA phosphodiesterase 1 (TDP1): qHTS in cells in presence of CPT. chicken DT40 Tdp1-/-;hTDP1 cells + 20 nM CPT, ATP luminescence, 48 h. Potency, µM (series often up to 46.2 µM), without a hit: top-dose activity change, negative = growth inhibition, most hits filed as inhibitors. 420,000 tested, 12% active; note: nearly all actives have a fitted effect of over 55% in size
#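 Chicken DT40 Tdp1-/- cells complemented with human TDP1, 400 cells/well, exposed to compounds plus 20 nM camptothecin for at least 48 h at 37 C; viability read as ATP content by CellTiter-Glo luminescence.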
# KB-V1 cytotox – qHTS assay for MDR1-selective chemotherapeutics: Primary screen using the drug-selected MDR subline cells KB-V1; Potency, µM (highest dose often 46.1 µM), most hits filed as cytotoxic; KB-V1 MDR cells viability, CellTiter-Glo, 72 h; 400,000 tested, 3.4% active; note: nearly all actives have a fitted effect of over 60% in size
#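 KB-V1 MDR subline cells in DMEM (phenol-red free, 10% FBS) exposed to compounds in qHTS concentration series for 72 h at 37 degrees C. Viability read by CellTiter-Glo luminescence; concentration-effect curves fitted after normalization and correction.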
# DT40 TDP1 no CPT – qHTS for Inhibitors of human tyrosyl-DNA phosphodiesterase 1 (TDP1): qHTS in cells in absence of CPT | DT40 Tdp1-/- hTDP1 cells, no CPT, ATP luminescence, 48 h | Potency, µM (top dose mostly 46.2 µM), without a hit: at the top dose activity change, negative = growth inhibition, actives largely listed as inhibitors | 420,000 tested, 15% active | AID 686978, 2013; note: nearly all actives have a fitted effect of over 55% in size
#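 Growth kinetics read by CellTiter-Glo luminescence after ≥48 hr at 37 °C. Cells: DT40 Tdp1-/- stably carrying human TDP1, 400 per well, compound exposure in the absence of CPT (DMSO vehicle).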
# HT1080-NT tox – qHTS for induction of synthetic lethality in tumor cells producing 2HG: qHTS for the HT-1080-NT fibrosarcoma cell line; HT-1080-NT fibrosarcoma viability, CellTiter-Glo ATP luminescence, 48 h; Potency, µM (highest dose often 46.1 µM), without a hit: at the top dose activity, negative = less viability, hits mostly cytotoxic; 360,000 tested, 1.6% active; AID 686970, 2013;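 note: NT is the 2HG producing partner of a matched IDH1 knockdown line; 0% = DMSO-treated cells and -100% = media-only wells without cells; nearly all actives have a fitted effect of over 55% in size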
#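 A 48-hour cytotoxicity screen used HT-1080-NT cells plated 2 hours before compound delivery. ATP-based CellTiter-Glo luminescence measured viability, normalized to DMSO and no-cell controls.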
# The depositor's hits bear a star; i = inactive; u = inconclusive; x = no result given; ! = not active in a repeat. The list is not random: actives were taken first. Their share in the collection is about 19%. Calls come from the whole dose curve; as a rule, active = well fitted curve in the direction sought with a large enough effect; inconclusive = small, poorly fitted or top-dose-only effect, or another doubt; inactive = no such curve, though single readings can be large; an effect the other way counts as inactive or inconclusive. Unless noted, % is set by controls: 0 for no effect and ±100 for the full control effect; potency is the fitted concentration of half-maximal effect.
SMILES,KB-3-1 tox,HT1080 IDH1KD tx,DT40 TDP1 CPT,KB-V1 cytotox,DT40 TDP1 no CPT,HT1080-NT tox
Cc1cc(C)c2nc(NCc3ccccc3O)sc2c1,i,-18%,u,i,-23%,-1%
COc1cc(NS(C)(=O)=O)ccc1Cc1c2ccccc2nc2ccccc12,x,x,0.082µM*,x,0.16µM*,x
COC(=O)c1nn(-c2ccccc2)c2nnc(Cc3ccc(C)cc3)c(=O)n12,i,11%,1%,u,-7%,-4%
CCc1ccc2oc(C(=O)NCc3ccccc3)cc(=O)c2c1,i,x,-14%,i,u,x
Cc1cccc(C)c1NC(=O)C1(C)CN(S(C)(=O)=O)CC(=O)N1Cc1cccs1 (centres undefined),i,12%,u,i,5%,13%
CCOc1ccc(CCNC(=O)Cn2ncc3c([nH]c4ccccc43)c2=O)cc1OCC,i,x,-5%,i,7%,x
COc1ccc2c(c1)OC/C(=C\c1ccc(OC)c(O)c1)C2=O,x,x,1.5µM*,x,1µM*,x
CN(C)C(C(=O)Nc1cc(Cl)cc(Cl)c1)c1ccccc1 (centres undefined),i,-24%,-3%,i,u,-18%
Cc1nc2c3ccccc3nc(NNC(=O)CCC(=O)N3CCN(c4cccc(Cl)c4)CC3)n2n1,i,x,u,i,u,x
O=c1[nH]c(=O)n(-c2ccccc2)c2c1C(C(F)(F)F)(C(F)(F)F)N=C(CCC1CCCCC1)N2,i,0%,u,5.2µM*,18µM*,-2%
CCOC(=O)c1ccc(N2CCN(c3cccc(Cl)c3)CC2)c(NC(=O)Nc2ccc(OC)cc2OC)c1,x,x,-16%,x,-10%,x
CC(C)(C)c1ccc(/C=C/C(=O)Nc2nncs2)cc1,i,7%,u,i,u,-3%
COC(=O)CCSc1nc2sc3c(c2c(=O)n1Cc1ccccc1)CCC(C(C)(C)C)C3 (centres undefined),i,x,u,i,u,x
Cc1nn(-c2ccc(N3CCCCC3)nn2)c(C)c1CCC(=O)NCc1ccc(OC(C)C)cc1,x,x,16µM*,x,16µM*,x
O=C(COc1cccc2ccccc12)N1CCN(c2ccccc2)CC1,i,-4%,u,u,u,-9%
Cc1nc(NC(=O)CC(C)C)sc1-c1csc(Nc2ccc(Cl)cc2)n1,i,-6%,u,i,15µM*,-15%
Oc1[nH]c2ccc(Br)cc2c1N=NC(=S)Nc1ccc(F)cc1,u,u,1.3µM*,u,2.9µM*,u
COc1cc(Cl)cc(C2NC(=O)NC(C)=C2C(C)=O)c1OCC(=O)O (centres undefined),i,5%,1%,i,-20%,6%
Cc1noc(C)c1C(=O)N1CCC1(C)C(=O)NS(=O)(=O)c1cccc(OC(F)F)c1 (centres undefined),i,1%,13%,i,4%,3%
O=C(Nc1cccc(C(F)(F)F)c1)C1CCCN(S(=O)(=O)c2cccc3nsnc23)C1 (centres undefined),i,x,16µM*,i,21µM*,x
Cn1c(NCCc2ccncc2)nc2cc(-c3cccc(C(F)(F)F)c3)sc2c1=O,i,-19%,u,i,u,2%
Cc1cc(NC(=O)CSc2ncc(C(=O)Nc3ccc(F)cc3)c(=O)n2C)no1,x,x,-10%,x,-13%,x
CCc1nc2ccc(C(=O)N3CCN(c4ccccc4F)CC3)cc2nc1CC,i,4%,21µM*,i,5.8µM*!,1%
Cc1cccc(-c2nc(CN3CCCC(C(=O)NCCc4ccc(Cl)cc4)C3)c(C)o2)c1 (centres undefined),u,x,16µM*,i,8.2µM*,x
COc1cc(-c2ccc3c(=O)c4ccccc4n(C)c3c2)cc(OC)c1OC,u,u,16µM*,u,12µM*,u
SMILES,KB-3-1 tox,HT1080 IDH1KD tx,DT40 TDP1 CPT,KB-V1 cytotox,DT40 TDP1 no CPT,HT1080-NT tox
Cc1oc(-c2ccccc2Cl)nc1CS(=O)CC(=O)N1CCN(c2ccccc2)CC1 (centres undefined),i,-2%,-23%,i,-25%,-10%
Cc1ccccc1NC(=S)N(Cc1cccs1)C1CCCCC1,i,-13%,-29%,i,9.2µM*,1%
COc1ccc(-c2c(-c3cc(OC)cc(OC)c3)n(C)c3ccc(-c4cc(F)cc(OC)c4)cc23)cc1,i,-1%,u,i,16µM*,5%
Cc1nn(S(=O)(=O)c2ccc(Cl)cc2)c(C)c1S(=O)(=O)N1CCCCCC1,i,x,1%,i,-14%,x
CCN(c1ccccc1)c1nc(N)nc(C#N)n1,i,x,u,i,u,x
Cc1ccc2nc(N(Cc3cccnc3)C(=O)CCS(=O)(=O)c3ccccc3)sc2c1,x,x,u,x,16µM*,x
O=C(N/N=C/c1cccs1)c1ccc2ncccc2c1,i,-21%,1%,i,-2%,-5%
COc1ccc(CNC(=O)[C@@H]2CC=C[C@@H]3CCN(Cc4ccc(Cl)c(Cl)c4)C(=O)[C@@H]32)cc1,u,-5%,23µM*,u,11µM*,-12%
COc1ccc(NC(=O)COc2ccc(S(=O)(=O)NC3CCCCC3)cc2)cc1OC,i,x,u,i,21µM*,x
COc1ccc(S(=O)(=O)Nc2ccc3c(c2)sc(=O)n3C)cc1Cl,x,x,23µM*,x,18µM*,x
Cc1cccc(CSc2nc(N)c(C#N)c(-c3cccs3)c2C#N)c1,u,-27%,u,11µM*,u,-10%
CCOC(=O)c1cccc(NC(=O)CN(c2ccc(OC)cc2)S(=O)(=O)c2c(C)noc2C)c1,i,2%,-11%,9.2µM*,u,1%
CC(=C/c1ccccc1)/C=N/N1CCN(Cc2ccc(C)cc2)CC1,i,3%,-1%,u,-6%,10%
C=CCc1ccc(OCCCCNC(C)CC)c(OC)c1 (centres undefined),i,-1%,u,u,18µM*,-13%
